High-throughput results from PubChem.
Most compounds without a hit are left out; they make up all but 7.9% or so of the library.
MCF10A rereplic = DNA re-replication induction in MCF 10a cells; AID 624296; Potency, µM (titrated, usually from 46.1 µM), inactives show at the highest dose activity, positive = re-replication, actives largely listed as activators; MCF 10A DNA re-replication, Hoechst nuclear intensity, 48 h; hit rate 2.9% among 350,000; further: % of control where 0% means no effect; nearly all actives have a fitted effect of over 50% in size
SW480 rerep = DNA re-replication induction in SW480 cells; hit rate 1.8% among 340,000; Potency, µM (top dose mostly 46.1 µM), for the others: top-dose re-replication activation, usual class: activators; SW480 DNA re-replication, Hoechst DNA content imaging, 48 h; AID 624297; further: % of control where 0% means no effect; nearly all actives have a fitted effect of over 55% in size
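Image-based read-out: total Hoechst fluorescence of nuclei (405 nm excitation, 500-530 nm emission), with hits raising the fraction of high-intensity nuclei. SW480 colon cells incubated 48 hr with compounds at 37 C.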
KB-3-1 cytotox = kills parental KB-3-1 adenocarcinoma cells | KB-3-1 viability, CellTiter-Glo ATP luminescence, 72 h | Potency, µM (series often up to 46.1 µM), most hits filed as cytotoxic | hit rate 1.4% among 400,000 | AID 1347075; further: on the % scale 0 is the no-effect control and ±100 the full control effect; nearly all actives have a fitted effect of over 60% in size
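Cells are dispensed, compounds pinned in, plates held at 37 °C for 72 h, then CellTiter-Glo is added and luminescence read after 10 minutes. Cell line: parental KB-3-1 in phenol-red-free DMEM, 10% FBS.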
HT1080 IDH1KD tx = HT-1080 IDH1 knockdown cell toxicity (counter line) | Potency, µM (highest dose often 46.1 µM), without a hit: at the top dose activity, negative = toxicity, most hits filed as cytotoxic | HT-1080 IDH1 knockdown viability, ATP luminescence, 48 h | hit rate 2% among 360,000;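 further: 0% = DMSO wells and -100% = cell-free medium wells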
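In this qHTS, HT-1080 cells depleted of IDH1 are exposed for 48 h at 37 °C to compound titrations. Toxicity is scored from CellTiter-Glo luminescence, with DMSO as full viability and medium alone as none.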
KB-V1 MDR tox = kills drug-selected multidrug resistant KB-V1 cells; hit rate 3.4% among 400,000; KB-V1 MDR cells viability, CellTiter-Glo, 72 h; Potency, µM (titrated, usually from 46.1 µM), actives largely listed as cytotoxic; further: on the % scale 0 is the no-effect control and ±100 the full control effect; nearly all actives have a fitted effect of over 60% in size
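Drug-selected KB-V1 cells, grown in DMEM lacking phenol red with 10% FBS, receive compound titrations; after three days at 37 degrees C, surviving cell ATP is quantified by CellTiter-Glo luminescence and responses normalized and curve-fitted.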
HT1080-NT tox = kills 2HG-producing HT-1080-NT fibrosarcoma cells; HT-1080-NT fibrosarcoma viability, CellTiter-Glo ATP luminescence, 48 h; Potency, µM (series often up to 46.1 µM), without a hit: top-dose activity, negative = less viability, hits mostly cytotoxic; hit rate 1.6% among 360,000;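 further: NT is the 2HG producing partner of a matched IDH1 knockdown line; 0% = DMSO-treated cells and -100% = media-only wells without cells; nearly all actives have a fitted effect of over 55% in size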
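Viability of the 2HG-overproducing fibrosarcoma line after 48 hours of compound exposure at 37 degrees C was determined by luminescence with CellTiter-Glo, and concentration-effect curves were then fitted and categorized.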
* marks the source's active call; other numbers are inactive results; i = inactive; ? = inconclusive; nt = no result shown; [ ] = remark or other dose. The call rests on the fitted dose curve; in most records, active means well fitted curve in the direction sought with a large enough effect; inconclusive means small, poorly fitted or top-dose-only effect, or another doubt; inactive means no such curve, though single readings can be large; an effect the other way counts as inactive or inconclusive. Potency means the concentration at half of the fitted maximal effect.

SMILES	MCF10A rereplic	SW480 rerep	KB-3-1 cytotox	HT1080 IDH1KD tx	KB-V1 MDR tox	HT1080-NT tox
COc1ccc(NC(=O)c2ccc(-c3c(C)noc3C)c3ccoc23)cn1	nt	nt	i	1%	i	?
Nc1c(C(=O)Nc2ccccc2)c2nc3ccccc3nc2n1-c1ccc(O)cc1	15µM*	7.3µM*	i	?	i	?
COc1cccc(OC)c1NC(=O)Cc1nn(C)c(=O)c2ccccc12	5%	-27%	i	0%	i	1%
OCc1nc2ccccc2n1CC(O)Cn1ccc2ccccc21 (configuration not stated)	6%	-3%	?	-8%[9.24 µM]	21µM*	-20%
CC(CN1CCOCC1)(NS(=O)(=O)c1ccccc1)c1ccccc1 (configuration not stated)	2%	-4%	i	-1%	i	0%
O=C(NCc1ccccc1)C1=C[C@@H](c2csc3ccccc23)C[C@@H](OCc2ccc(CO)cc2)O1	60%	?	21µM*	-28%	21µM*	-16%
O=C(Oc1ccc(/C=N/O)cc1)c1ccccc1Cl	11%	?	i	-1%	i	0%
O=C(CSc1ncn(-c2ccccc2)n1)Nc1nc2ccccc2s1	?	19%	i	-7%	18µM*	-14%
Cc1cccc(OCc2nnc(SCC(=O)c3cccs3)n2C)c1C	2%	3%	i	-23%	16µM*	0%
Fc1cccc(-c2nnn3c2nc(NC2CCCCC2)c2ccccc23)c1	nt	nt	i	nt	i	nt
Cc1c(C(=O)N(C)CCOc2ccccc2)oc2c(Cl)cccc12	?	0%	i	12%	21µM*	3%
CCOC(=O)c1c(-c2ccc(OC)cc2)csc1/N=C/C1C(=O)CCCC1=O	?	?	i	18µM*	i	?
O=C(NN=C1C2CC3CC(C2)CC1C3)c1ccccc1O	18%	21µM*	i	-22%	i	-24%
COc1cccc2sc(N3CCN(C(=O)c4ccc([N+](=O)[O-])o4)CC3)nc12	23µM*	?	?	-2%	?	-25%
O=C(C1CCN(Cc2ccc(F)cc2)CC1)N(CCc1ccccc1)Cc1ccccc1	?	-75%	16µM*	-28%	i	-30%
COc1ccc(-n2nnnc2SCC(=O)Nc2nnn(C)n2)cc1	1%	-1%	i	10%	i	5%
C[n+]1ccn(CC(=O)c2ccc(Br)cc2)c1	8%	-1%	i	3%	i	11%
Cc1cc(Cl)ccc1OCc1nnc(-c2ccccc2C)o1	16%	-5%	i	19%	i	7%
CC1(C)CC(=O)CC2(C1)NCC(c1ccccc1)c1c2[nH]c2ccccc12 (configuration not stated)	3%	-21%	i	-20%	i	-5%
OC[C@H]1NC[C@@H](O)[C@@H]1O	0%	?	i	13%	i	27%
CCC(=O)Nc1ccc2c(c1)nc(CN1CCCCC1)n2C	-1%	-4%	i	1%	i	4%
COc1ccc(/C=N/Nc2cc(C)nc3ccc(OC)cc23)c(OC)c1	?	23µM*	?	5.2µM*	?	23µM*
CCOCC(=O)NC1CCc2cc(OC(=O)COCC)c(OC)c(OC)c2-c2ccc(SC)c(=O)cc21 (configuration not stated)	?	0.082µM*	0.0092µM*	0.15µM*	16µM*	0.073µM*
CS(=O)(=O)c1nc([N+](=O)[O-])nn1CCCc1ccccc1	4.6µM*	-129%	26µM*	?	?	?
O=C1NN=C(c2ccccc2)CC1c1ccc(Cl)cc1Cl (configuration not stated)	?	18µM*	i	-9%	i	-2%
